High-throughput results (PubChem)
ELG1 DNA repair: qHTS screen for small molecules that inhibit ELG1-dependent DNA repair in human embryonic kidney (HEK293T) cells expressing luciferase-tagged ELG1. HEK293T ELG1-luciferase reporter, luminescence, 16 h; DNA damage induced by 5-fluorouridine. Potency, µM (top dose mostly 46.1 µM), actives largely listed as inhibitors. 2.3% of 330,000 active. AID 504467, 2011; note: nearly all actives have a fitted effect of over 55% in size
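HEK293T cells expressing luciferase-tagged ELG1 (2,000/well) received 5-Fluorouridine plus compound or DMSO for 16 hr at 37 °C. Luciferase was read by ONE-Glo luminescence after 30 min at room temperature.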
TDP1 cell CPT: qHTS for Inhibitors of human tyrosyl-DNA phosphodiesterase 1 (TDP1): qHTS in cells in presence of CPT. Potency, µM (series often up to 46.2 µM), actives largely listed as inhibitors. chicken DT40 Tdp1-/-;hTDP1 cells + 20 nM CPT, ATP luminescence, 48 h. 12% of 420,000 active; note: nearly all actives have a fitted effect of over 55% in size
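Chicken DT40 Tdp1-/- cells complemented with human TDP1, 400 cells/well, exposed to compounds plus 20 nM camptothecin for at least 48 h at 37 C; viability read as ATP content by CellTiter-Glo luminescence.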
HT1080NT lethal: qHTS for induction of synthetic lethality in tumor cells producing 2HG: qHTS for the HT-1080-NT fibrosarcoma cell line; HT-1080-NT fibrosarcoma viability, CellTiter-Glo ATP luminescence, 48 h; Potency, µM (doses to about 46.1 µM), actives largely listed as cytotoxic; 1.6% of 360,000 active; AID 686970, 2013;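 note: NT is the 2HG producing partner of a matched IDH1 knockdown line; nearly all actives have a fitted effect of over 55% in size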
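Viability by CellTiter-Glo luminescence after 48 h compound exposure at 37C of HT-1080-NT cells (750/well, RPMI, 5% FBS). % activity scaled between DMSO wells and medium-only wells, then curve-fitted and categorized by curve class.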
IL-1B inflam inh: qHTS for Inhibitors of Inflammasome Signaling: IL-1-beta AlphaLISA Primary Screen; THP-1 LPS/ATP IL-1B secretion, AlphaLISA, 16 h; hits give low values; activity change, % at 57.5 µM; 4.7% of 360,000 active; AID 743279, 2014; in the data active = activity change below about -50%; inconclusive = mostly about -30% to -49%
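Secreted IL-1B measured by AlphaLISA bead assay after 16 h compound exposure of THP-1 cells; compounds (final up to 57.5 uM) added 1 h before LPS (250 ng/mL) and ATP (1.25 mM) stimulation; lower signal means less secretion.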
TDP1 cell noCPT: qHTS for Inhibitors of human tyrosyl-DNA phosphodiesterase 1 (TDP1): qHTS in cells in absence of CPT; DT40 Tdp1-/- hTDP1 cells, no CPT, ATP luminescence, 48 h; Potency, µM (top dose mostly 46.2 µM), usual class: inhibitors; 15% of 420,000 active; note: nearly all actives have a fitted effect of over 55% in size
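Chicken DT40 Tdp1-/- cells stably complemented with human TDP1 were seeded at 400 cells/well with DMSO in place of 20 nM camptothecin. After compound pinning, cells grew at least 48 hr at 37 °C; viability read by CellTiter-Glo luminescence.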
HT1080 IDH1KD tx: qHTS for induction of synthetic lethality in tumor cells producing 2HG: qHTS for the HT-1080-IDH1KD cell line; HT-1080 IDH1 knockdown viability, ATP luminescence, 48 h; Potency, µM (titrated, usually from 46.1 µM), most hits filed as cytotoxic; 2% of 360,000 active; AID 686971, 2013
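% activity derives from luminescence (CellTiter-Glo), normalised to DMSO and no-cell wells. HT-1080-IDH1KD cells, 750/well, had 48 h compound exposure at 37 °C.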
Of the large screens only hits and unclear results are named; the others gave an inactive call. A selection: hits, their analogues and other compounds. The true share with any hit is near 19%. Unless noted, calls come from the whole dose curve; as a rule, active = well fitted curve in the direction sought with a large enough effect; inconclusive = small, poorly fitted or top-dose-only effect, or another doubt; inactive = no such curve, though single readings can be large; an effect the other way counts as inactive or inconclusive.

C=CCc1cc(Cl)ccc1OCCN(C)C	none
COc1cc(NC(=O)C2CCN(S(=O)(=O)c3c(C)noc3/C=C/c3c(C)cc(C)cc3C)CC2)cc(OC)c1	TDP1 cell CPT 13µM (no result: ELG1 DNA repair, HT1080NT lethal, IL-1B inflam inh, HT1080 IDH1KD tx)
CCCCN(C)C(=O)c1nc2ccccn2c1CN1CCN(C/C=C/c2ccccc2)CC1	TDP1 cell CPT inconclusive, TDP1 cell noCPT 26µM
CC(C)(C)c1cc(NC(=O)Nc2ccc(Cl)cc2Cl)no1	TDP1 cell CPT inconclusive, HT1080NT lethal inconclusive, TDP1 cell noCPT inconclusive, HT1080 IDH1KD tx inconclusive
CC[n+]1c(/C=C/Nc2ccccc2)sc2ccccc21	TDP1 cell CPT 5.8µM, IL-1B inflam inh -102.2, TDP1 cell noCPT 2.91µM
COc1ccc(-c2cc3c(=O)n(CC(=O)N4CCN(C)CC4)ncn3n2)cc1	ELG1 DNA repair inconclusive, TDP1 cell CPT 21µM
C=CCc1cc(Cl)ccc1OCCCNCCO	TDP1 cell CPT inconclusive, HT1080NT lethal inconclusive, TDP1 cell noCPT 16.4µM, HT1080 IDH1KD tx inconclusive
COc1ccc(CN2CCN(C(=O)CC(C)C)CC2)cc1Br	TDP1 cell noCPT inconclusive
COc1cccc(-c2cnc(C(O)c3cc(C)ccc3C)[nH]2)c1 (stereo not given)	TDP1 cell CPT inconclusive, IL-1B inflam inh inconclusive (no result: ELG1 DNA repair)
CCS(=O)(=O)N1Cc2ccccc2CC1C(=O)N(C)Cc1ccc(OC)c(F)c1 (stereo not given)	TDP1 cell noCPT inconclusive
CCN1CCN(c2cc(C)c3cc(NC(=O)Cc4ccc(OC)c(OC)c4)ccc3n2)CC1	none
COc1ccc(N2CCC(CNC(=S)Nc3c(C)cc(C)cc3C)C2)cc1 (stereo not given)	ELG1 DNA repair inconclusive, TDP1 cell CPT inconclusive, TDP1 cell noCPT inconclusive
CCCC1NC(=O)c2cc3ccccc3cc2-n2c1nc1ccc(F)cc1c2=O (stereo not given)	TDP1 cell CPT inconclusive, TDP1 cell noCPT 21µM (no result: ELG1 DNA repair)
C/C(=N/Nc1ccnc2cc(Cl)ccc12)c1ccc(N)cc1	TDP1 cell CPT 23.1µM, HT1080NT lethal inconclusive, TDP1 cell noCPT 18.4µM, HT1080 IDH1KD tx inconclusive
Nc1ccccc1SC(CC(=O)c1ccccc1)c1cccc([N+](=O)[O-])c1 (stereo not given)	TDP1 cell CPT 16µM, HT1080NT lethal inconclusive, IL-1B inflam inh -104, TDP1 cell noCPT 5.2µM, HT1080 IDH1KD tx inconclusive (no result: ELG1 DNA repair)
CCOC(=O)C1CCN(C(=O)C2(NC(=O)Nc3ccccc3C)CCCCC2)CC1	IL-1B inflam inh inconclusive
O=c1c2ccccc2nnn1-c1ccccc1[N+](=O)[O-]	none (no result: ELG1 DNA repair)
Cc1cc2ccccc2c[n+]1CC(=O)c1ccc(F)cc1	TDP1 cell CPT inconclusive, TDP1 cell noCPT 12.6µM (no result: ELG1 DNA repair, HT1080NT lethal, IL-1B inflam inh, HT1080 IDH1KD tx)
C[C@H]1CN([C@@H](C)CO)C(=O)c2cc(Br)cnc2O[C@H]1CN(C)C(=O)C1CCC1	TDP1 cell noCPT inconclusive (no result: ELG1 DNA repair)
COc1c(C)cc(C(O)c2ncc(-c3ccc(C(F)(F)F)cc3)[nH]2)cc1C (stereo not given)	TDP1 cell CPT inconclusive, HT1080NT lethal inconclusive, TDP1 cell noCPT inconclusive, HT1080 IDH1KD tx 16µM (no result: ELG1 DNA repair)
Cc1ccn2c(NC(=O)c3ccccc3)c(-c3cccs3)nc2c1	none
COc1ccc(OCCn2cc(/C=N/NC(=O)c3ccncc3)c3ccccc32)cc1	ELG1 DNA repair inconclusive
COCCN(C(=O)Nc1ccc(OC)cc1)c1nc2ccccc2s1	TDP1 cell noCPT inconclusive
O=C(Nc1cc(S(=O)(=O)N2CCOCC2)ccc1N1CCCC1)c1cccnc1Cl	none
COc1ccc(C(C)(O)c2nc(-c3cccc(NC(C)=O)c3)cs2)cc1 (stereo not given)	TDP1 cell noCPT inconclusive (no result: ELG1 DNA repair)
